Results: PubChem BioAssay AID743167 (National Center for Advancing Translational Sciences (NCATS), 2013)
Results filed as inconclusive are left out. The source made the active and inactive calls. The call rests on the fitted dose curve; in most records, active means well fitted activation curve with a large enough effect; inconclusive means small, poorly fitted or top-dose-only effect; inactive means flat fitted curve, though single readings scatter.

test: Extended Characterization of HPGD Inhibitors: PGE2 Assay in A549 Cells; details: PGE2 HTRF level, 16 h
Text: The central role of HPGD is to inactivate prostaglandins such as prostaglandin E2 (PGE2) or prostaglandin D2 (PGD2). These prostaglandins are involved in a number of processes, including inflammation, differentiation, and cellular signaling, which makes HPGD an important target for pharmacological intervention. A number of prostaglandins of particular biological interest have been identified as substrates of HPGD. […] Over-production of PGE2 has been reported to promote tumor-associated neovascularization, cell proliferation, and tumor growth. […] In this orthogonal assay, we set out to measure if compounds were able to increase PGE2 production NIH Chemical Genomics Center [NCGC] NIH Molecular Libraries Probe Centers Network [MLPCN] MLPCN Grant: MH084681 Assay Submitter (PI): Structural Genomics Consortium
A549 cells, LNCaP cells or media were dispensed in 384-well plates (ProxiPlate-384 Plus, PerkinElmer, Shelton, CT) at 5,000 cells/9.9 uL/well using a CappAero384 multichannel pipette (Odense, Denmark). Separately on the plate, 10 uL of PGE2 calibration standards at a starting assay concentration of 5,000 pg/mL (1:2 dilution, 12-points, n = 1, prepared in media, Cisbio, Bedford, MA) were dispensed. Compounds (100 nL, final concentration range from 41.9 nM to 100 uM) were transferred using an ATS Acoustic Liquid Dispenser (EDC Biosystems, Fremont, CA). After being mixed using an automated liquid handler (CyBio, Jena, Germany), samples were incubated (37 deg C, 5% CO2, under a humidified atmosphere) for 16 hours. PGE2 labeled conjugates were added to each well, first 5 uL of PGE2-d2, followed by 5 uL of anti-PGE2-cryptate, centrifuged (1,500 rpm, 15 sec) and incubated (RT, protected from light) for 5 hours. Time-resolved fluorescence intensity (320 nm excitation, 615 and 665 nm emission) was measured using an Envision plate reader (PerkinElmer). Data was expressed as the ratio of 665 nm/615 nm emissions. Concentration (pg/mL) of samples were calculated from a 4-parameter logistic calibration curves of the PGE2 standards.

Structure (SMILES)	Potency
CCCCn1cnc2cc(C(=O)N3CCCCC3)ccc21	2.96 µM (active)
